Assay results taken from PubChem BioAssay AID489037 (National Center for Advancing Translational Sciences (NCATS), 2010).
Inconclusive results are not listed. Activity calls are given as the source filed them. Calls come from the whole dose curve; as a rule, active = well fitted inhibition curve with a large enough effect; inconclusive = small, poorly fitted or top-dose-only effect, or effect the other way; inactive = no such curve, though single readings can be large or run the other way.

target: Nuclear receptor ROR-gamma (Mus musculus) (UniProt P51450); assay: Secondary confirmation assay for inhibitors of ROR gamma transcriptional activity; conditions: Drosophila S2 Gal4-RORgamma UAS-luciferase reporter, 20 h; series mostly up to 92.2 µM
Method in brief: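 Drosophila Schneider cells stably expressing Gal4-DBD/ROR gamma fusion (metallothionein promoter) with UAS-Photinus luciferase reporter. Compound preincubated 1 hr, then copper sulfate 700 uM final added; 20 hr at ambient temperature, luminescence read.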

Nuclear receptor ROR-gamma (Mus musculus), sequence (P51450 whole entry, looked up, the tested form may be a part): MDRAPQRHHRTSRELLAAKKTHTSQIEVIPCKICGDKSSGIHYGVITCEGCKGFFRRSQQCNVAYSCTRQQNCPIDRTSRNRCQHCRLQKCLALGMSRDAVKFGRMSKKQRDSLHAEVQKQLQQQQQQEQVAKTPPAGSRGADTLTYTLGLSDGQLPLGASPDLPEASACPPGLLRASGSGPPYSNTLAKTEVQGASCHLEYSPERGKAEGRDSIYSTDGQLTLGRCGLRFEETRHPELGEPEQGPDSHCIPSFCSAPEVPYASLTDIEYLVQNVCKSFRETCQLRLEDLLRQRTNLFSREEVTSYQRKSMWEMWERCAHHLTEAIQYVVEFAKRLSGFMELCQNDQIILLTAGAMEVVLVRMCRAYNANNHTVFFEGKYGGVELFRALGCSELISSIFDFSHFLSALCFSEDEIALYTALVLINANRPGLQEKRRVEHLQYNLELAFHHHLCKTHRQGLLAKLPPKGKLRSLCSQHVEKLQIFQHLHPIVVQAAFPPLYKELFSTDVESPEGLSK

Compound | Potency
COc1cc(O)c(C(CC(=O)N2CCCC(C)C2)c2ccccc2OC)c(OC)c1 (centres undefined) | inactive
COc1cc(O)c(C(CC(=O)N2CC(C)CC(C)C2)c2ccc(O)cc2)c(OC)c1 (centres undefined) | 2.04 µM (active)
COc1cc(O)c(C(CC(=O)N(Cc2ccccc2)Cc2ccccc2)c2ccc3c(c2)OCO3)c(OC)c1 (centres undefined) | inactive
COc1cc(O)c(C(CC(=O)N2CCCC(C(=O)c3ccccc3)C2)c2ccc3c(c2)OCO3)c(OC)c1 (centres undefined) | inactive
COc1cc(O)c(C(CC(=O)N2CCCCC2)c2ccc(C)cc2)c(OC)c1 (centres undefined) | 32.3 µM (active)
Cc1ccc(C)c(/C=N/n2cc(-c3ccccc3)[nH]c2=S)c1 | 0.575 µM (active)
C=C1Nc2c(-c3ccc(F)cc3)cnn2C(N)=C1c1ccccc1 | 0.0911 µM (active)
CC(C)(C)c1ccc(-c2noc(CCC(=O)Nc3cccnc3)n2)cc1 | 0.257 µM (active)
O=C(CCCN1C(=O)/C(=C/c2ccccc2Cl)SC1=S)Nc1cccnc1 | 1.82 µM (active)
COc1cc(OC)c(C(CC(=O)N2CC(C)CC(C)C2)c2ccc3c(c2)OCO3)c(OCC(N)=O)c1 (centres undefined) | 11.5 µM (active)
COc1cc(O)c(C(CC(=O)N2CCCC(C)C2)c2cccs2)c(OC)c1 (centres undefined) | 7.24 µM (active)
COc1cc(O)c(C(CC(=O)N2CCCC(C#N)C2)c2ccc3c(c2)OCO3)c(OC)c1 (centres undefined) | inactive
COc1cc(O)c(C(CC(=O)N2CCCC(C)C2)c2ccc(-c3ccccc3)cc2)c(OC)c1 (centres undefined) | inactive
CC(C)(C)c1ccc([S+](=O)([O-])Nc2ccccc2C(O)(C(F)(F)F)C(F)(F)F)cc1 | 16.2 µM (active)
